Assay outcomes: PubChem, National Center for Advancing Translational Sciences (NCATS)
Sampled rows, rich in hits. Any-hit rate of the full collection: about 2.4%.
Pol iota inh: inhibitors of human DNA polymerase iota. AID 588590. Q9UNA4. Pol iota fluorescent replication assay, 10 min. actives 1% (n = 390,000). Potency, µM (titrated, usually from 115 µM), without a hit: at the top dose activity, negative = inhibition, hits mostly inhibitors
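Pol iota at 10 nM preincubated 15 min with compounds at room temperature; reaction started with fluorescent substrate, 50 nM final. Fluorescence read kinetically at 0 and 10 min; buffer-only wells as negative control.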
FEN1 inhibitor: human FEN1 inhibition; P39748; actives 0.35% (n = 390,000); AID 588795; Recombinant FEN1 flap cleavage, fluorescence, 15 min; Potency, µM (top dose mostly 114 µM), without a hit: at the top dose activity change, negative = inhibition, hits mostly inhibitors; also: % is scaled to controls: 0 for no effect and ±100 for the full control effect; nearly all actives have a fitted effect of over 65% in size
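Steps: FEN1 (10 nM) dispensed; compound added by pin tool; 15 min at room temperature; substrate added to 50 nM final; reads at 0 min and 15 min; data normalized and fitted (four-parameter Hill).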
Tb PGK inh: T. brucei PGK inhibition | P07378 | PGK/GAPDH coupled, Kinase-Glo luminescence, 60 min | Potency, µM (highest dose often 57.5 µM), for the others: at the highest dose activity change, negative = inhibition, most hits filed as inhibitors | actives 0.043% (n = 380,000) | AID 602233; also: % is scaled to controls: 0 for no effect and ±100 for the full control effect; nearly all actives have a fitted effect of over 60% in size
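Recombinant glycosomal PGK reaction used 1,3-bisphosphoglycerate generated in-well by GAPDH (100nM final) in 100mM TEA pH 7.6, 5mM MgCl2, 0.01% Tween-20. After 60 minutes at room temperature, ATP was read by Kinase-Glo Plus luminescence end-point.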
POLK inh: blocks human DNA polymerase kappa activity. actives 0.53% (n = 400,000). purified Pol kappa, fluorescent DNA synthesis assay, 10 min. Potency, µM (titrated, usually from 107 µM), without a hit: at the top dose activity, negative = inhibition, most hits filed as inhibitors. Q9UBT6; also: % is scaled to controls: 0 for no effect and ±100 for the full control effect
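10 nM Pol kappa preincubated 15 min at room temperature with compounds, then reaction started with substrate at 50 nM final. Fluorescence read kinetically at 0 and 10 min; buffer-only wells served as negative control.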
Pol beta inh: DNA polymerase beta (human) inhibition. Pol beta primer extension/strand displacement, fluorescence kinetic. actives 1.3% (n = 340,000). P06746. Potency, µM (highest dose often 114 µM), for inactives: at the highest dose activity change, negative = inhibition, most hits filed as inhibitors; also: % is scaled to controls: 0 for no effect and ±100 for the full control effect
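Enzyme-only controls used 10 nM Pol beta; buffer lacking enzyme served as negative control. Compound preincubated 15 min, then 50 nM substrate added; 0 and 10 min reads at room temperature.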
Pol eta inh: DNA polymerase eta (human) inhibition; recombinant Pol eta, fluorescent DNA replication assay; AID 588591; actives 1.2% (n = 390,000); Potency, µM (series often up to 114 µM), for the others: at the top dose activity change, negative = inhibition, most hits filed as inhibitors; also: % is scaled to controls: 0 for no effect and ±100 for the full control effect
Target sequence (Q9Y253 whole entry, looked up): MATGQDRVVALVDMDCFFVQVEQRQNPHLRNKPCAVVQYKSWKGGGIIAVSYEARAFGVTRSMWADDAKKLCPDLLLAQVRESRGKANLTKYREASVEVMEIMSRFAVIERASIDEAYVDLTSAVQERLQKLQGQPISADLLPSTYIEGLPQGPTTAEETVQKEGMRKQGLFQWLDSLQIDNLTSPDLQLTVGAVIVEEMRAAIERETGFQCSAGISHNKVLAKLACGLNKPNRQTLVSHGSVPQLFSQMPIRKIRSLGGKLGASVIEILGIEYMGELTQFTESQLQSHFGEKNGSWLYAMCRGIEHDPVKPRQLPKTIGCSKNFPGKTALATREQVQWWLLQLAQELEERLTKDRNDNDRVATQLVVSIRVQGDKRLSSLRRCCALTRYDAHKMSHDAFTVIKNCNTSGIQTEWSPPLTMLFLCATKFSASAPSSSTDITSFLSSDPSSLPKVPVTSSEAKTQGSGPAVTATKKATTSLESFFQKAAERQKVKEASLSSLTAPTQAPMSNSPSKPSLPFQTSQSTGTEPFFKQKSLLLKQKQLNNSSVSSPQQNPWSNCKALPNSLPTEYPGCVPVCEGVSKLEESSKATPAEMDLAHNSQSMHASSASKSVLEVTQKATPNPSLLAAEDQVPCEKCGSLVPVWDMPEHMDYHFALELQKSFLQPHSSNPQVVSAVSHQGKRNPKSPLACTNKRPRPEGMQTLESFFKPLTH
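Fluorescent replication assay: 50 nM final substrate added after a 15 min room-temperature compound preincubation with 10 nM enzyme. Signal taken at 0 min and again at 10 min.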
Numbers without * were called inactive; i = inactive; ? = inconclusive; . = not tested or not shown; ! = not confirmed by another sample; [ ] = remark or other dose. Calls follow the shape of the dose curve; as a rule, active = well fitted curve in the direction sought with a large enough effect; inconclusive = small, poorly fitted or top-dose-only effect, or another doubt; inactive = no such curve, though single readings can be large; an effect the other way counts as inactive or inconclusive. Potency is read from the fitted curve at half-maximal effect.

SMILES	Pol iota inh	FEN1 inhibitor	Tb PGK inh	POLK inh	Pol beta inh	Pol eta inh
Cc1ccc(CNC(=O)c2ccc(N3CCCC3)c(NC(=O)Nc3ccc(F)c(Cl)c3)c2)cc1	29%	14%	-3%	-8%[60.1 µM]	-9%	-20%
C#CCOc1c(/C=C\c2nc(O)c([N+](=O)[O-])c(=O)[nH]2)cc(Br)cc1OC	?	?	4%	-43%	?	35µM*
Cc1nn(-c2ccccc2)c(Cl)c1/C=C1\SC(=S)N(CCCCCC(=O)O)C1=O	-18%	-15%	-14%	-7%	27%	25µM*
Nc1cc2c3c(cccc3c1)C(=O)N(CCN1CCCC1)C2=O	35µM*	25µM*	-6%	-40%	25µM*	2%
COc1cc(/C=N/NC(=O)c2ccc(CSc3nc4ccccc4[nH]3)cc2)cc(OC)c1OC	?	-31%	-5%	?	10µM*	?
Nc1ccccc1/C=C/c1ccnc2ccccc12	?	-21%	.	?	.	.
COC(=O)CCCC1=CC2=CC(=O)C(C)(OC(=O)c3cccs3)C(=O)C2=CN1CCc1c[nH]c2ccccc12 (stereo unspecified)	50µM*	-6%	4%	?	-15%	-4%
CSc1ccc(/C=C2\C=C(C(O)c3ccc(SC)cc3)c3ccccc32)cc1 (stereo unspecified)	3%	-28%	.	-7%	.	.
CN[C@@H](CCCN=C(N)N)C(=O)N[C@@H](CCCCN)C(=O)N1CCC[C@H]1C(=O)N[C@@H](Cc1c[nH]c2ccccc12)C(=O)N[C@H](C(=O)N[C@H](CC(C)C)C(=O)O)C(C)(C)C	.	.	.	7%[60.1 µM]	.	.
CCn1c(SCC(=O)Nc2ccc(OC)c(OC)c2)nc2c(c1=O)SCC2	7%	5%	1%	-3%	2%	-2%
CC1=NN(C(=O)c2ccncc2)C(=O)C1N=Nc1ccc2ccccc2c1 (stereo unspecified)	89µM*	?	-18%	?	.	?
O=C(Cn1cnc2c(nnn2-c2ccccc2)c1=O)NCc1ccc(F)cc1	?	-17%	-5%	-42%	?	-1%
COc1ccc2c(c1)C(=O)CC2	0%	-4%	.	5%	.	.
O=C(CNC(=O)C1CCCCC1)OCc1ccccc1	-19%	-6%	.	-12%	.	.
CCN(CC(=O)Nc1ccccc1C(F)(F)F)C(=O)CCc1nc2ccccc2c(=O)[nH]1	6%	13%	5%	-16%	12%	2%
O=C(N/N=C/c1ccc(-c2cccc([N+](=O)[O-])c2)o1)c1ccccc1O	48%	?	-15%	6%	?	50µM*
O=c1cc(CSc2nnnn2-c2ccccc2)nc2scc(-c3ccccc3)n12	?	-5%	-2%	?	25µM*	-14%
Cc1ccc2nc(C)cc(SCC(=O)N/N=C/c3ccco3)c2c1	-16%	3%	3%	-14%	40µM*	8%
O=C1C=C(c2ccc(C(=O)O)c(Cl)c2)C[C@@H](c2ccc3c(c2)OCO3)C1	?	4%	-4%	?	.	50µM*
CCCSc1cc(NCCOC(C)=O)c([N+](=O)[O-])c2nonc12	30%	-18%	4%	-4%	7%	-5%
c1ccc2c(N3CCOCC3)c3c(nc2c1)CCC3	48%	17%	4%	1%	-23%	-14%
COc1ccccc1NC(=O)c1oc2ccccc2c1NC(=O)c1cccc(OC)c1OC	39%	-2%	-2%	3%	25%	-12%
Cc1ccc(-n2nnnc2SCC(=O)NNC(=O)c2ccc([N+](=O)[O-])cc2)cc1	?	8%	i	?	5.6µM*	?
Cc1oc(-c2ccccc2)nc1C(=O)O	13%	-1%	-2%	-11%	22%	9%
O=C(O)c1ccc(N/N=C/c2ccc(-c3ccc(Br)cc3)o2)cc1	?	-16%	-2%	-37%	?	-1%
SMILES	Pol iota inh	FEN1 inhibitor	Tb PGK inh	POLK inh	Pol beta inh	Pol eta inh
O=C(O)COc1ccccc1C(Nc1cccnc1)c1cc(Cl)c2cccnc2c1O (stereo unspecified)	?	?	-3%	?	-29%	79µM*
O=C(O)Cc1sc(Nc2cccc3ccccc23)nc1-c1ccc(Cl)cc1	178%	1%	0%	-13%	?	79µM*
N#CC1=C(N)OC2=C(CC/C2=C\c2ccc(F)cc2)C1c1ccc(F)cc1 (stereo unspecified)	.	.	.	.	-12%	.
Cn1c(SCC(=O)c2ccc(O)c(O)c2)nnc1-c1ccccc1	?	-7%	-10%	-37%	5%	-26%
COC(=O)c1ccccc1-c1ccc(/C=N/NC(=O)c2cc3ccccc3o2)o1	-14%	1%	-6%	-6%	?	-13%
COc1cc(/C=N/NC(=O)c2ccc3nc[nH]c3c2)cc(OC)c1OC(C)=O	.	.	i	.	.	9%
N[C@@H](Cc1cc(I)c(Oc2ccc(O)c(I)c2)c(I)c1)C(=O)O	50µM*!	?	?	?	20µM*!	32µM*!
Cc1ccc(-c2cc(C(=O)N3CC(C)OC(C)C3)c3ccccc3n2)o1 (stereo unspecified)	31%	7%	-2%	2%	.	-17%
CC(=O)c1cc(O)c2ccccc2c1O	4%	?	.	3%	?	89µM*
Cc1cc2sc3ccccc3c(=O)c2c(C)c1O	?	-2%	i	-12%	50µM*	-17%
O=C(CN1C(=O)c2ccccc2S1(=O)=O)NCCSCc1ccccc1Cl	0%	-14%	-3%	-14%	-1%	1%
C=CC[n+]1ccc(/C=C2\C=Cc3cc(C)ccc3N2CC)c2ccccc21	?	?	?	50µM*	?	-15%
COc1ccc(OC)c(NC(=O)CCCOc2cc(=O)n(C)c3ccccc23)c1	12%	-11%	-5%	-23%	-9%	-3%
CCN(CC)CCCNC(=O)CCCn1ncn2c(cc3occc32)c1=O	25%	22%	.	2%	-6%	.
O=C(CSc1nc2sc3c(c2c(=O)n1-c1ccccc1)CCCC3)NCc1ccco1	?	17%	-5%	-22%	7%	-4%
CC(C)C[C@@H](/C=C/S(C)(=O)=O)NC(=O)[C@H](CC(C)C)NC(=O)[C@H](CC(C)C)NC(=O)OCc1ccccc1	.	.	.	2%[19.4 µM]	.	.
CCC(=O)Nc1ccc2nc(SCCOc3ccc(C)cc3OC)sc2c1	-9%	-5%	-1%	-5%	-21%	-12%
CCc1nnc(NS(=O)(=O)c2ccc(NC(=S)NC(=O)/C=C/c3ccccc3)cc2)s1	?	1%	-24%	-21%	-9%	71µM*
COc1ccc(NC(=O)C2CCCN2S(=O)(=O)c2ccc3nc(-c4ccccc4)[nH]c3c2)cc1 (stereo unspecified)	-7%	27%	-11%	2%	-6%	0%
Cc1ccccc1N(CC(=O)NCCSCc1ccco1)S(C)(=O)=O	56µM*	0%	8%	-11%	?	-11%
O=C(O)c1cc(O)c2c(c1)[C@@H]([C@H]1c3cc(C(=O)O)cc(O)c3C(=O)c3c(O[C@@H]4O[C@H](CO)[C@@H](O)[C@H](O)[C@H]4O)cccc31)c1cccc(O[C@@H]3O[C@H](CO)[C@@H](O)[C@H](O)[C@H]3O)c1C2=O	-94%	3.2µM*	3.2µM*	1.3µM*	.	0.79µM*
Cc1ccc2nc(/C(C#N)=C/c3ccccc3C(=O)O)[nH]c2c1	104%	14%	7%	-11%	13%	-8%
